ELG1 repair inh = qHTS screen for small molecules that inhibit ELG1-dependent DNA repair in human embryonic kidney (HEK293T) cells expressing luciferase-tagged ELG1 | Potency, µM (series often up to 46.1 µM), for inactives: at the highest dose activity change, negative = inhibition, most hits filed as inhibitors | 2.3% of 330,000 active | HEK293T ELG1-luciferase reporter, luminescence, 16 h; DNA damage induced by 5-fluorouridine; also: potency is read from the fitted curve at half-maximal effect; nearly all actives have a fitted effect of over 55% in size
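In this reporter screen, reduction of luminescence relative to DMSO vehicle indicated activity. Compounds and 5-fluorouridine were added together to 2,000 cells per well, incubated for 16 hr at 37 °C, then developed with ONE-Glo.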
HT1080 IDH1KD tx = qHTS for induction of synthetic lethality in tumor cells producing 2HG: qHTS for the HT-1080-IDH1KD cell line; HT-1080 IDH1 knockdown viability, ATP luminescence, 48 h; Potency, µM (top dose mostly 46.1 µM), inactives show top-dose activity, negative = toxicity, actives largely listed as cytotoxic; 2% of 360,000 active;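 also: potency is read from the fitted curve at half-maximal effect; 0% = DMSO wells and -100% = cell-free medium wells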
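In this qHTS, HT-1080 cells depleted of IDH1 are exposed for 48 h at 37 °C to compound titrations. Toxicity is scored from CellTiter-Glo luminescence, with DMSO as full viability and medium alone as none.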
IL-1B inflam inh = qHTS for Inhibitors of Inflammasome Signaling: IL-1-beta AlphaLISA Primary Screen | THP-1 LPS/ATP IL-1B secretion, AlphaLISA, 16 h; stronger effect = lower value | activity change, % at 57.5 µM | 4.7% of 360,000 active; in the data active = activity change below about -50%; inconclusive = mostly about -30% to -49%
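Secreted IL-1B measured by AlphaLISA bead assay after 16 h compound exposure of THP-1 cells; compounds (final up to 57.5 uM) added 1 h before LPS (250 ng/mL) and ATP (1.25 mM) stimulation; lower signal means less secretion.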
TDP1 cell CPT = qHTS for Inhibitors of human tyrosyl-DNA phosphodiesterase 1 (TDP1): qHTS in cells in presence of CPT; AID 686979, 2013; 12% of 420,000 active; chicken DT40 Tdp1-/-;hTDP1 cells + 20 nM CPT, ATP luminescence, 48 h; Potency, µM (titrated, usually from 46.2 µM), inactives show at the highest dose activity change, negative = growth inhibition, actives largely listed as inhibitors; also: potency is read from the fitted curve at half-maximal effect; nearly all actives have a fitted effect of over 55% in size
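Chicken DT40 Tdp1-/- cells complemented with human TDP1, 400 cells/well, exposed to compounds plus 20 nM camptothecin for at least 48 h at 37 C; viability read as ATP content by CellTiter-Glo luminescence.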
HT1080NT lethal = qHTS for induction of synthetic lethality in tumor cells producing 2HG: qHTS for the HT-1080-NT fibrosarcoma cell line; 1.6% of 360,000 active; Potency, µM (series often up to 46.1 µM), inactives show top-dose activity, negative = less viability, usual class: cytotoxic; HT-1080-NT fibrosarcoma viability, CellTiter-Glo ATP luminescence, 48 h;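 also: NT is the 2HG producing partner of a matched IDH1 knockdown line; potency is read from the fitted curve at half-maximal effect; 0% = DMSO-treated cells and -100% = media-only wells without cells; nearly all actives have a fitted effect of over 55% in size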
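Viability by CellTiter-Glo luminescence after 48 h compound exposure at 37C of HT-1080-NT cells (750/well, RPMI, 5% FBS). % activity scaled between DMSO wells and medium-only wells, then curve-fitted and categorized by curve class.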
DT40 TDP1 no CPT = qHTS for Inhibitors of human tyrosyl-DNA phosphodiesterase 1 (TDP1): qHTS in cells in absence of CPT. DT40 Tdp1-/- hTDP1 cells, no CPT, ATP luminescence, 48 h. Potency, µM (series often up to 46.2 µM), without a hit: top-dose activity change, negative = growth inhibition, usual class: inhibitors. 15% of 420,000 active; also: potency is read from the fitted curve at half-maximal effect; nearly all actives have a fitted effect of over 55% in size
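Growth kinetics read by CellTiter-Glo luminescence after ≥48 hr at 37 °C. Cells: DT40 Tdp1-/- stably carrying human TDP1, 400 per well, compound exposure in the absence of CPT (DMSO vehicle).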
Numbers without * were called inactive; i = inactive; ? = inconclusive; . = not tested or not shown. Compounds with a hit are over-represented: about 19% of the library has one in this group of screens. Unless noted, calls follow the shape of the dose curve; as a rule, active = well fitted curve in the direction sought with a large enough effect; inconclusive = small, poorly fitted or top-dose-only effect, or another doubt; inactive = no such curve, though single readings can be large; an effect the other way counts as inactive or inconclusive. Unless noted, % is scaled to controls: 0 for no effect and ±100 for the full control effect.

SMILES	ELG1 repair inh	HT1080 IDH1KD tx	IL-1B inflam inh	TDP1 cell CPT	HT1080NT lethal	DT40 TDP1 no CPT
CC(NC(=O)c1ccc(OC2CCN(Cc3ccccn3)CC2)cc1)c1nccs1 (stereo not drawn)	9%	18%	0	3%	4%	-9%
O=C(NNC(=O)c1ccccc1O)c1ccc(Cl)cc1	?	?	243	18µM*	?	16µM*
CC(=O)c1ccc(NC(=O)CSc2nc3[nH]c(=O)cc(O)c3s2)cc1	.	-1%	-3	?	-6%	?
Cc1cccc(C(c2c(C)nn(-c3ccccc3)c2N)c2c(C)nn(-c3ccccc3)c2N)c1	?	1%	-7	-28%	-13%	-24%
Cc1ccc(/C=C/C(=O)OCC(=O)NCc2cccs2)o1	15%	-2%	-5	-1%	-2%	-1%
CC(C)OC(=O)c1cc2c(ccn2C)n1CC(=O)N(Cc1ccccc1)c1ccc(F)cc1	8%	21µM*	0	16µM*	?	21µM*
Cc1ccc(CCNC(=O)C2CCN(S(=O)(=O)c3ccc4c(c3)NC(=O)C(C)S4)CC2)cc1 (stereo not drawn)	?	?	-68*	?	0%	18µM*
Nc1nc(Cl)nc(N(c2ccccc2)c2ccccc2)n1	?	-5%	1	-20%	-1%	-3%
Clc1cccc2c3c([nH]c12)CCNC3	?	-1%	-22	11%	-9%	-20%
Cc1cccc(C)c1NC(=O)CSc1cc(C(=O)c2nccn2C)c2ccccc2n1	15µM*	-19%	?	2%	-16%	?
Cc1ccc(C(c2sc3nc(-c4ccco4)nn3c2O)N2CCC3(CC2)OCCO3)cc1 (stereo not drawn)	.	.	.	-1%	.	7%
CCOC(=O)N1CCN(C(=O)c2cc3c(=O)n(C)c4ccccc4c3n2C)CC1	?	0%	-12	21µM*	7%	16µM*
CCCN(CCC)CC(O)Cn1cc(/C=C/C(=O)c2ccc(C)cc2)c2ccccc21 (stereo not drawn)	.	.	.	?	.	21µM*
Cc1nc2ccc(S(=O)(=O)NC(C(=O)NCc3ccc(Cl)cc3)C(C)C)cc2s1 (stereo not drawn)	.	.	.	6%	.	-4%
CC(C)c1ccc(C2N3CC4([N+](=O)[O-])CN2CC([N+](=O)[O-])(C3)C4(C)C)cc1 (stereo not drawn)	-2%	0%	15	8.2µM*	6%	?
O=C(c1cccc(C(F)(F)F)c1)N(c1ccccn1)C1CCCCC1	?	-6%	-1	-2%	-3%	?
O=C(CN1C(=O)/C(=C\c2cccc(Cl)c2)Sc2ccccc21)NCCCN1CCOCC1	0%	0%	-6	23µM*	6%	23µM*
CCCCCCN1C[C@@H](O)[C@H](n2cc(C3CC3)nn2)C[C@@H]1c1ccc(C)cc1	.	-2%	24	-20%	2%	?
CCOc1cc(C(N)=O)cc(Br)c1OC	5.2µM*	10%	-13	23µM*	-4%	16µM*
COc1ccc(CC(=O)N/N=C/c2ccc(C)s2)cc1	.	-8%	-6	-5%	-1%	-32%
COc1cccc(C=NNc2nnc(NN=Cc3cccc(OC)c3OC)c3ccccc23)c1OC	.	-11%	-63*	23µM*	-16%	21µM*
